The values that follow come from PubChem BioAssay.

By inhibition is commonly meant the change of the read-out against control, counted positive when it falls.

The source made the active and inactive calls.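 How the source made its calls, unless noted: active means NADPH fluorescence slope more negative than the mean of all samples by about 3 SD, 99.7% confidence; inactive means the rest.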

Experiment [1] is described as follows: inhibitors of TNFa-induced NFkB p65 translocation, primary screen, imaging, HUVEC, MLSMR starter and 10KST1 sets (AID 438;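 active means inhibition above 20% together with a positive visual image hit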;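 further: compound added about 3h40 before a 20 min TNFalpha stimulation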;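 on inhibition: signal is the nuclear over cytoplasmic p65 intensity ratio per well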). The note with it: HUVEC TNFa-induced p65 nuclear translocation; cell count: measured here: nuclei count (cytotoxicity indicator), at 2.08 µM; inhibition: at 2 µM, stronger effect = higher value, 0% TNFa-plus-vehicle, 100% no-TNFa wells.
The nature of experiment [2]: inhibitors of mutant huntingtin aggregation, primary screen, imaging, exon1htt(103Q)mCFP cells, high-content imaging (AID 483;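 active means visual image review flags a hit and inhibition of aggregation exceeds 20%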;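 further: compound exposure lasted 3 days before fixation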;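 on nuclei count: percent of the per-plate median nuclei count of sample wells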). The note with it: exon1htt(103Q)mCFP cell line, aggregate imaging, at 2 µM; inhibition of aggregation: stronger effect = higher value; nuclei count: measured here: cell count, toxicity.
Experiment [3] can be described thus: inhibitors of E-selectin induction by TNFa, primary screen, imaging, HUVEC, immunofluorescence, MLSMR starter and 10KST1 sets (AID 487;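 active means visually confirmed hit in the image check and inhibition above 20%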;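 on inhibition: signal is fraction of cell area covered by stained E-selectin grains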;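 on nuclei count: 100% = median nuclei count of all wells on the same plate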). The note with it: HUVEC TNFalpha-induced E-selectin immunofluorescence imaging, at 2 µM; inhibition: stronger effect = higher value; nuclei count: measured here: cell number, toxicity.
Experiment [4] has as its target Voltage-gated potassium channel subunit beta-2 (Rattus norvegicus) (UniProt P62483). As to the kind of experiment: KvBeta enzyme negative modulators, primary screen, biochemical, NADPH fluorescence (AID 622;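 active means fluorescence slope higher than the sample average by over 3 SD, cut at about -0.22 in these data, passing the limit was not always enough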;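 further: slope of raw intensity against log time taken from 70 to 1610 s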). The note with it: recombinant KvBeta, 4-cyanobenzaldehyde reduction, at 10 µM, stronger effect = higher value.
The target is the same in experiment [5]. Description: KvBeta positive modulators, primary screen, biochemical, NADPH fluorescence (AID 623).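 Further: fluorescence intensity change per second fitted from 20 to 320 s.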 The note with it: Recombinant KvBeta, NADPH fluorescence decrease slope, 10 min; at 10 µM; stronger effect = lower value.
Experiment [6] concerns the target Alpha-2C adrenergic receptor (Homo sapiens) (UniProt P18825). Description: modulators of alpha2C/GIRK thallium flux, primary screen, cell-based, HEK293 alpha2C/GIRK1/2 (AID 624;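 active means fluorescence slope after compound addition differing from the mean of all screened samples at 99.7% confidence, in either direction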;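 further: slope of fluorescence ratio to pre-addition baseline per second over 15 to 24 s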). The note with it: thallium flux BTC fluorescence, at 10 µM, actives lie on both sides.
A short description of experiment [7]: inhibitors of Sendai virus-induced IRF3 signaling, primary screen, TLR/RLR signaling modifier project, cell-based, Sendai virus stimulus, luciferase, 10K MLSCN set (AID 602276;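 active means inhibition at or above 50% at 10 µM; inactive means inhibition below 50%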;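 further: firefly luciferase from ISG56 promoter only with Renilla not read in this screen; 0% = Sendai virus plus DMSO and 100% = medium plus DMSO without virus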). The note with it: HEK293 RL24 IRF3 luciferase reporter, at 10 µM, stronger effect = higher value. (In general: A reporter such as luciferase makes a cellular process visible.)
The nature of experiment [8]: inhibitors of poly I:C-induced TLR3 signaling, primary screen, cell-based, poly I:C stimulus, luciferase, 10K MLSCN set (AID 602277;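 active means inhibition of the reporter signal at or above 50%; inactive means inhibition below 50%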). The note with it: HEK293-TLR3 RL24 IRF3 luciferase reporter, at 10 µM, stronger effect = higher value.

Chain of Voltage-gated potassium channel subunit beta-2 (Rattus norvegicus) (P62483 whole entry, looked up): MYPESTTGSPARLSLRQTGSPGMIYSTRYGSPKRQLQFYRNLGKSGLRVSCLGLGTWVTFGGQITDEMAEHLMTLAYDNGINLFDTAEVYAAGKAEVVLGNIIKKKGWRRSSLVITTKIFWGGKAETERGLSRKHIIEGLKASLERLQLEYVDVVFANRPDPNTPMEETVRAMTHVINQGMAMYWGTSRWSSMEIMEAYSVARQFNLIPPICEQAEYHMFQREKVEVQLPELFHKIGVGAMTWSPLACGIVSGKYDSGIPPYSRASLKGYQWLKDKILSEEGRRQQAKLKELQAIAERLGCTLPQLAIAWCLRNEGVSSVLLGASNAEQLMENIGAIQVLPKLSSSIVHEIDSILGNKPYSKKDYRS
Chain of Alpha-2C adrenergic receptor (Homo sapiens) (P18825 whole entry, looked up): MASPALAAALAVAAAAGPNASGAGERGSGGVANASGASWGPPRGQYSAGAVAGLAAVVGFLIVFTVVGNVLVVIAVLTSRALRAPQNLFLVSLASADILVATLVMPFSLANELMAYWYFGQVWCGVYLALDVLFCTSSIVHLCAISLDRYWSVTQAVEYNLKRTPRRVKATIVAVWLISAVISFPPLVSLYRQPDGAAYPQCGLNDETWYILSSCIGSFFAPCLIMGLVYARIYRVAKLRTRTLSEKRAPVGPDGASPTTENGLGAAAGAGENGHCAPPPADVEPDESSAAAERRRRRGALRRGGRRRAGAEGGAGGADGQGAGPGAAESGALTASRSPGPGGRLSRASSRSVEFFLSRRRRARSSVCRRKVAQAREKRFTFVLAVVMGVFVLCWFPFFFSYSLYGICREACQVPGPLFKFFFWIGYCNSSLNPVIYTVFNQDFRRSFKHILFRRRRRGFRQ

With `CCOC(=O)c1c(C)oc2c1c(C(c1ccncc1)N1CCOCC1)c(O)c1ccccc12` (centres undefined), the cell count in experiment [1] turned out to be 827. Moreover, the inhibition is -7.9% (inactive) in experiment [1], -21.1% (inactive) in experiment [3], -6.32% (inactive) in experiment [7] and -31.2% (inactive) in experiment [8]. The inhibition of aggregation in experiment [2] is -6.4% (inactive). In addition, the nuclei count in experiment [2] is 101%; in experiment [3] it was 107%. Further, the fluorescence slope in experiment [4] is -0.594 (inactive). For the same molecule, in experiment [5], the NADPH fluorescence slope is 2.5e-05 (inactive). The slope in experiment [6] was 0.00459 (inactive).

Turning to `c1ccc(Cn2nnnc2CN2CCN(c3ncccn3)CC2)cc1`, in experiment [1], the cell count was 717. Besides, the inhibition in experiment [1] is -8.1% (inactive); in experiment [3], -11.1% (inactive); in experiment [7], 11.4% (inactive); in experiment [8], 20.1% (inactive). For the same molecule, the inhibition of aggregation in experiment [2] is -12.8% (inactive). Further, the figures for the nuclei count in experiment [2] and in experiment [3] were 114% and 130%, respectively. For the same molecule, the fluorescence slope in experiment [4] is -0.585 (inactive). Also, the NADPH fluorescence slope in experiment [5] is -4.5e-05 (inactive). The slope in experiment [6] is 0.0043 (inactive).

On to `O=c1[nH]c(N2CCc3ccccc32)nc2c1CCCC2`, for which, in experiment [1], the cell count was 309. Further, the inhibition in experiment [1] is 1.1% (inactive); in experiment [3], 14.7% (inactive); in experiment [7], 6.82% (inactive); in experiment [8], -14.4% (inactive). Also, the inhibition of aggregation in experiment [2] is 11% (inactive). Moreover, the figures for the nuclei count in experiment [2] and in experiment [3] were 68.4% and 82.4%, respectively. Besides, the fluorescence slope in experiment [4] is -0.507 (inactive). For the same molecule, the NADPH fluorescence slope in experiment [5] was -4.2e-05 (inactive). Further, the slope in experiment [6] is 0.0041 (inactive).

Turning to `COc1ccccc1N1CCN(CC(O)c2ccc3cc[nH]c3c2)CC1` (centres undefined), the cell count in experiment [1] was 633. The inhibition is -3.9% (inactive) in experiment [1], -43.4% (inactive) in experiment [3], -0.148% (inactive) in experiment [7] and 27.7% (inactive) in experiment [8]. In addition, in experiment [2], the inhibition of aggregation was 3.6% (inactive). The values for the nuclei count in experiment [2] and in experiment [3] were 114% and 105%, respectively. The fluorescence slope in experiment [4] is -0.54 (inactive). In experiment [5], the NADPH fluorescence slope was -1.4e-05 (inactive). Also, in experiment [6], the slope was 0.0062 (inactive).

In the case of `N#Cc1cc2c(nc1SCC(=O)N1CCCCC1)CCCC2`, the cell count in experiment [1] worked out at 220. The inhibition is 5.5% (inactive) in experiment [1], -46% (inactive) in experiment [3], -26.1% (inactive) in experiment [7] and -20.2% (inactive) in experiment [8]. Moreover, the inhibition of aggregation in experiment [2] was 0.1% (inactive). Also, the results for the nuclei count in experiment [2] and in experiment [3] were 90.1% and 98.7%, respectively. Moreover, the fluorescence slope in experiment [4] is -0.473 (inactive). Besides, in experiment [5], the NADPH fluorescence slope was 4.2e-05 (inactive). Besides, the slope in experiment [6] is 0.00388 (inactive).

For the molecule `CCOc1ccc(CNc2ccc3c(c2)ncn3C)cc1`, the cell count in experiment [1] is 174. For the same molecule, the inhibition is -3% (inactive) in experiment [1], 4.7% (inactive) in experiment [3], -27.2% (inactive) in experiment [7] and -76.3% (inactive) in experiment [8]. Also, in experiment [2], the inhibition of aggregation was -8.8% (inactive). For the same molecule, the nuclei count in experiment [2] is 72.5%; in experiment [3], 90.2%. Moreover, the fluorescence slope in experiment [4] is -0.435 (inactive). In addition, in experiment [5], the NADPH fluorescence slope was -1.3e-05 (inactive). The slope in experiment [6] was 0.00471 (inactive).

For the molecule `CCOCCCNC(=O)C1CCCN(S(=O)(=O)CC)C1` (centres undefined), in experiment [1], the cell count is 630. Besides, the inhibition in experiment [1] was -36% (inactive); in experiment [3], -3.3% (inactive); in experiment [7] it was 15.1% (inactive); in experiment [8], 12.2% (inactive). Further, the inhibition of aggregation in experiment [2] is -6.6% (inactive). In addition, the nuclei count in experiment [2] was 112%; in experiment [3], 95.1%. Further, the fluorescence slope in experiment [4] is -0.408 (inactive). In experiment [5], the NADPH fluorescence slope is -4e-05 (inactive). In addition, the slope in experiment [6] is 0.00421 (inactive).

With `CCOC(=O)c1c(C)n(OCc2ccccc2)c2ccc3c(no[n+]3[O-])c12`, in experiment [1], the cell count turned out to be 437. The inhibition in experiment [1] is 4% (inactive); in experiment [3] it was 8.8% (inactive); in experiment [7] it was 2.55% (inactive); in experiment [8], 13.2% (inactive). For the same molecule, the inhibition of aggregation in experiment [2] is 2.1% (inactive). The figures for the nuclei count in experiment [2] and in experiment [3] were 104% and 111%, respectively. For the same molecule, in experiment [4], the fluorescence slope was -0.484 (inactive). The NADPH fluorescence slope in experiment [5] is -1e-05 (inactive). The slope in experiment [6] is 0.00638 (inactive).

As to `COC(=O)Nc1ccc(NC(C)=O)cc1`, the cell count in experiment [1] amounted to 398. In addition, the inhibition in experiment [1] was -4.4% (inactive); in experiment [3], 6.8% (inactive); in experiment [7] it was -9.94% (inactive); in experiment [8] it was -5.16% (inactive). The inhibition of aggregation in experiment [2] is 20.9% (inactive). Moreover, the nuclei count in experiment [2] amounted to 82.1%; in experiment [3], 94.6%. Further, the fluorescence slope in experiment [4] is -0.493 (inactive). Moreover, in experiment [5], the NADPH fluorescence slope was 6e-05 (inactive). Also, the slope in experiment [6] is 0.00538 (inactive).

For `O=C1CCc2cc(S(=O)(=O)N3CCC(C(=O)Nc4nccs4)CC3)ccc2N1`, the cell count in experiment [1] came out at 821. Also, the inhibition was 3.9% (inactive) in experiment [1], -38.5% (inactive) in experiment [3], 18.5% (inactive) in experiment [7] and 28.2% (inactive) in experiment [8]. In experiment [2], the inhibition of aggregation was -29.1% (inactive). Further, the nuclei count amounted to 105% in experiment [2] and 102% in experiment [3]. The fluorescence slope in experiment [4] was -0.593 (inactive). Moreover, in experiment [5], the NADPH fluorescence slope was -4.4e-05 (inactive). In addition, the slope in experiment [6] was 0.00714 (inactive).

For `CCC(C)(NC(=O)CNC(C)=O)C(=O)NC1CCCCC1` (centres undefined), the cell count in experiment [1] is 610. The inhibition was -15.7% (inactive) in experiment [1], -24.9% (inactive) in experiment [3], -6.71% (inactive) in experiment [7] and -2.23% (inactive) in experiment [8]. For the same molecule, the inhibition of aggregation in experiment [2] was -1.1% (inactive). Moreover, the nuclei count turned out to be 122% in experiment [2] and 116% in experiment [3]. Moreover, in experiment [4], the fluorescence slope was -0.472 (inactive). The NADPH fluorescence slope in experiment [5] was -0.000295 (inactive). Besides, the slope in experiment [6] was 0.00509 (inactive).

As to `COC(=O)[C@@H](NC(=O)NCc1ccccc1Cl)C(C)C`, in experiment [1], the cell count was 732. The inhibition in experiment [1] was 8.4% (inactive); in experiment [3], 15.5% (inactive); in experiment [7], 4.11% (inactive); in experiment [8] it was 32.6% (inactive). Moreover, the inhibition of aggregation in experiment [2] is -23.1% (inactive). In addition, the results for the nuclei count in experiment [2] and in experiment [3] were 100% and 109%, respectively. Also, the fluorescence slope in experiment [4] was -0.469 (inactive). For the same molecule, the NADPH fluorescence slope in experiment [5] was -2.9e-05 (inactive). Further, the slope in experiment [6] was 0.00402 (inactive).

`O=C(NCCSc1c[nH]c2ccccc12)c1ccc(Br)o1`: the cell count in experiment [1] was 564. For the same molecule, the inhibition was 3.9% (inactive) in experiment [1], -35.7% (inactive) in experiment [3], 6.55% (inactive) in experiment [7] and -6.47% (inactive) in experiment [8]. The inhibition of aggregation in experiment [2] is -4.5% (inactive). Moreover, the nuclei count was 114% in experiment [2] and 113% in experiment [3]. For the same molecule, the fluorescence slope in experiment [4] was -0.559 (inactive). For the same molecule, the NADPH fluorescence slope in experiment [5] is -4.4e-05 (inactive). In experiment [6], the slope is 0.00687 (inactive).

On to `CC(=O)N(C)C1(c2nnnn2CCOC(=O)Nc2cccc3ccccc23)CCCC1`, for which, in experiment [1], the cell count was 600. Further, the inhibition is -8.2% (inactive) in experiment [1], -99.1% (inactive) in experiment [3], 13% (inactive) in experiment [7] and 21.8% (inactive) in experiment [8]. Moreover, the inhibition of aggregation in experiment [2] is 31.6% (inactive). Besides, the results for the nuclei count in experiment [2] and in experiment [3] were 98.9% and 105%, respectively. Besides, in experiment [4], the fluorescence slope was -0.61 (inactive). In addition, in experiment [5], the NADPH fluorescence slope is -5.7e-05 (inactive). For the same molecule, the slope in experiment [6] was 0.00458 (inactive).
